# Measurements reported in PubChem BioAssay AID709 (SRMLSC, 2007).
# About 3,600 (5.5%) of roughly 65,000 compounds were called active. Many of the other results were omitted from the sample, so actives are more common in it than they were. Values without a mark were called inactive.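 How the source made its calls: active means at 10 µM, mean starting fluorescence two-fold or more over control wells; inactive means the rest.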
# Experiment: intrinsic fluorescence of library compounds, ex339/em460 – biochemical, MLSMR library, data from DPM-DC assay, artefact control, profiling panel (AID 709);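 further: signal is the first read of a kinetic run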
# Details: compound autofluorescence, ex339/em460 nm, NADH buffer; at 10 µM; stronger effect = higher value; 1 = no-compound wells, NADH background
row,Structure (SMILES),fluorescence fold increase
1,Cc1ccc(S(=O)(=O)C(C#N)c2nc3ccccc3nc2N2CCCC2)cc1C (stereo unspecified),2.44 (active)
2,COc1ccc(-c2ccc(-c3noc(-c4ccncc4)n3)c(OC)n2)cc1,3 (active)
3,O=c1c(-c2ccccc2)coc2c(CN3CCOCC3)c(O)ccc12,2.45 (active)
4,COC(=O)c1c(NC(=O)c2cccs2)sc2c1CCCC2,2.23 (active)
5,CCOC(=O)C1CCN(C(=O)C2CCN(S(=O)(=O)N3CCCC3)CC2)CC1,1.03
6,Cc1ccc(C(=O)Nc2nnc(-c3ccncc3)s2)o1,2.14 (active)
7,COc1cc(NS(=O)(=O)c2ccc(NC(C)=O)cc2)cc(OC)c1,1.13
8,Nc1ccc(-c2nnc(-c3ccc(-c4ccccc4)cc3)o2)cc1,3.89 (active)
9,CNC(=O)NCCN1CCCC1=O,1.05
10,CCC(=O)Nc1ccc(C(=O)Nc2ccc3c(c2)C(=O)N(CC2CCCO2)C3=O)cc1 (stereo unspecified),1.59
11,O=C(COc1ccccc1)NCc1ccc2c(c1)OCO2,1.08
12,CCCC(=O)Nc1cc(OCC)c(NC(=O)NC2CCCCC2)cc1OCC,1.11
13,CCc1cc(=O)oc2cc(OCC(=O)N3CCCc4ccccc43)ccc12,1.26
14,CCCOc1ccc(CN(CCO)CCO)cc1C(=O)OC,1.07
15,Cc1ccc(S(=O)(=O)NCCN2CCOCC2)cc1C,1.15
16,c1ccc(-c2oc3ncnc(N4CCOCC4)c3c2-c2ccccc2)cc1,2.38 (active)
17,CN(C(=O)c1ccccn1)c1nnc(-c2ccccn2)s1,3.72 (active)
18,CCOc1ccc(Cn2nnc(C(=O)Nc3ccc(OC)cc3OC)c2N)cc1,1.25
19,COC(=O)C1C(=O)CC(C)(O)C(C(=O)OC)C1c1ccc2c(c1)OCO2 (stereo unspecified),1.09
20,COc1ccc(C(=O)Nc2nncs2)c(OC)c1,1.05
21,CCOc1ccccc1-n1c(SCC(=O)NCc2ccco2)nnc1-c1ccncc1,1.07
22,COc1ccc(OC)c(NC(=O)CSc2nc(N)c(-c3ccccc3)c(=O)[nH]2)c1,1.08
23,COCCn1c(=O)[nH]c2cc(C(=O)NCc3cccnc3)ccc2c1=O,1.48
24,O=C(COc1ccccc1)NCCc1nc2ccccc2[nH]1,1.13
25,COc1ccc(CCNC(=O)c2cc(-c3ccc4c(c3)OCO4)on2)cc1OC,1.07
26,COC(=O)c1ccc2c(=O)n(CC3CCCO3)c(=S)[nH]c2c1 (stereo unspecified),1.06

row,Structure (SMILES),fluorescence fold increase
1,O=C1NC2(CCCCC2)N=C1c1ccccc1,1.08
2,O=c1[nH]c(-c2ccccc2)c(-c2ccccc2)[nH]1,3.71 (active)
3,O=C(CSc1nc(-c2ccco2)cc(C(F)(F)F)n1)NCc1cccs1,1.14
4,Cc1cc(NC(=O)CSCc2nc(-c3cccc(Cl)c3)oc2C)no1,1.06
5,CCOC(=O)C1CCCCN1Cc1ccc(OC)c(OC)c1OC (stereo unspecified),1.06
6,O=C(NCCCN1CCCCCC1)C1CC(=O)N(C2CCCC2)C1 (stereo unspecified),1.16
7,Fc1ccccc1CCNc1nnnn1-c1ccccc1,1.11
8,CCOC(=O)N1CCN(C(=O)c2n[nH]c(=O)c3ccccc23)CC1,1.04
9,COc1ccccc1N1CCN(C(=O)c2cc3c(-c4ccc(Cl)cc4)nn(C)c3s2)CC1,1.07
10,CCOC(=O)c1c(C(C#N)C#N)cc(C)nc1C,0.98
11,CN(C(=O)C1CCOC1)c1nnc(-c2cccnc2)s1 (stereo unspecified),1.03
12,O=C(CSc1nc2ncccc2[nH]1)Nc1ccc2c(c1)OCCO2,1.01
13,O=C(CCc1ccccc1)Nc1cccc(-c2nnc(-c3ccco3)o2)c1,1.31
14,Fc1ccc(-c2nnc3sc(-c4ccc5c(c4)OCO5)nn23)cc1,2.05 (active)
15,CCOC(=O)c1cc(NC(=O)SCC(=O)O)c(C)nc1C,1.15
16,CCc1nnc(NC(=O)c2cccs2)s1,1
17,COc1ccc(-n2nc3c(c2NC(=O)Cc2cccc(C)c2)CS(=O)C3)cc1 (stereo unspecified),1.15
18,CC1=Nn2c(nnc2-c2ccccc2)SC1,1
19,Cc1ccc2c(CSc3nncs3)cc(=O)oc2c1,1.02
20,CCCC(=O)Nc1cccc(-c2cn3ccsc3n2)c1,1.09
21,COC(=O)C(CC(=O)Nc1cc(C)ccc1C)Nc1ccccc1OC (stereo unspecified),1.02
22,O=C(Nc1cccc(NC(=O)N2CCN(c3ccccc3)CC2)c1)N1CCN(c2ccccc2)CC1,1.06
23,CC(C)CCNc1nc(N2CCCC2)c2c(c1C#N)CCN(C)C2,1.63
24,COc1ccc(NC(=O)c2ccc(OC)cc2)cc1,1.13
25,Cc1cccc(N2CCN(Cc3c(C)n(C)n(-c4ccccc4)c3=O)CC2)c1C,1.01
